Bioassay records deposited in PubChem BioAssay by Broad Institute.
Not all results are given here.
aSyn UTR act = Activators via SNCA 5'UTR binding, MLPCN; 300,000 compounds, 7.1% hits; AID 1814, 2009; activity score, % (tested at 7.5 µM), hits read low; alpha-synuclein 5'UTR reporter, activators screen; in the data active means activity score below about -60%
* = called active by the depositor.

SMILES	aSyn UTR act
Cc1occc1C(=O)Nc1cc(C(C)(C)C)on1	-101*
COc1ccc(/C(N)=N/OC(=O)c2ccco2)cc1	60
O=C(CSc1ccc(Br)cc1)N1CCOCC1	-65*
O=c1c(Br)c(NCc2ccccc2)cnn1-c1ccc(F)cc1	-68*
CN(CC(=O)Nc1nc2ccccc2s1)S(=O)(=O)c1ccccc1	-83*
O=C(COc1ccc2c(c1)OCO2)Nc1ccccc1F	-98*
Cc1cccnc1Nc1nc(-c2ccc(F)cc2)cs1	-226*
OC1CCCN(C(=S)Nc2ccc(SC(F)F)cc2)C1 (configuration not stated)	-68*
Cc1ccc(/C=C2/NC(=O)N(c3ccccc3)C2=O)o1	-105*
CCn1cc(Br)c(C(=O)Nc2ccccc2C(=O)OC)n1	-88*
O=C(Cc1nc2ccccc2s1)c1ccc(O)cc1O	-147*
Cc1ccnc(SCc2nc3ccccc3s2)n1	-181*
COc1cccc(NC(=S)N/N=C2/CCCCc3ccccc32)c1	-178*
N/C(=N\OC(=O)Cc1ccc(-c2ccccc2)cc1)c1ccccn1	-66*
Cc1ccc(C(=O)Nc2nc3ccccc3c(=O)s2)cc1	-190*
Cc1ccc(C(=O)c2ccc(N3CCOCC3)c(F)c2)cc1	-109*
C=CCSc1nncn1/N=C/c1ccc(OC)cc1	-99*
O=C(NCCc1ccc(F)cc1)c1ccc([N+](=O)[O-])cc1	-78*
O/N=C/c1ccccc1OCc1ccc(Cl)cc1	-98*
CNC(=O)c1ccc(NC(=O)Nc2ccccc2)cc1	-71*
O=C1Nc2ccccc2S/C1=C/Nc1cccc(Cl)c1	-203*
CCN(CC)c1ccc(/C=N/NC(=O)c2ccc3nc[nH]c3c2)c(O)c1	93
Cc1cccc(/C(N)=N/OC(=O)CCC2CCCCC2)c1	-109*
Cc1cc(C)n(CCc2nc(-c3cc4ccccc4o3)cs2)n1	-112*
CC(=O)NCCc1nc2cc(NC(=O)c3ccc(Cl)cc3)ccc2n1C	-98*
SMILES	aSyn UTR act
COc1ccc(S(=O)(=O)NCC2CCCN(Cc3ccc(OC)cc3F)C2)cc1 (configuration not stated)	-90*
COc1ccc(-c2cc3nc(CCl)[nH]c(=O)c3s2)cc1	71
O=C(Nc1ccc(NC(=O)C2CCCCC2)nc1)c1cccs1	-124*
COc1ccc2cc(-c3ccccc3)c(=O)oc2c1	-72*
c1ccc(-c2noc(-c3ccc4ccccc4c3)n2)cc1	77
O=C(N/N=C/c1c[nH]c2ccccc12)c1ccc2c(c1)OCCO2	-140*
O=C(NCCCN1CCCC1=O)C(=O)Nc1cccc(F)c1	-107*
O=C1NC(c2ccc(Cl)cc2)Nc2ccccc21 (configuration not stated)	-62*
O=C(CNc1ccccc1)N/N=C/c1c(O)ccc2ccccc12	69
Cc1cccc(NC(=O)c2c(O)c3ccccc3n(C)c2=O)c1	-141*
CC(C)c1ccc(NC(=O)c2ccc3snnc3c2)cc1	-117*
Clc1ccc(-c2ccc(CNCC3CCCO3)o2)cc1 (configuration not stated)	-67*
CN(C(=O)c1ccc2c(Cl)c3c(nc2c1)CCC3)c1ccccc1	-223*
Cn1c(=N)n(CC(=O)c2ccc(Br)s2)c2ccccc21	-118*
O=C(Oc1ccc(F)cc1C(=O)/C=C/c1cccs1)c1cccc([N+](=O)[O-])c1	-87*
Cc1ccc2nc(NC(=O)CSc3nc4ccccc4o3)sc2c1	-143*
O=C(N/N=C/c1ccccc1O)c1cccc(C(F)(F)F)c1	82
O=C(N/N=C\c1cc(Cl)ccc1O)c1ccc(S(=O)(=O)N2CCCCC2)cc1	113
CC(C)c1ccc(OCc2ccc(C(=O)N3CCCC3)o2)cc1	-144*
COc1cc(/C=C2/C(=N)N3C(c4ccccc4)=CSC3=NC2=O)ccc1OCC(=O)O	-68*
CCCCC(=O)NC(c1ccc(C(C)C)cc1)c1ccc2cccnc2c1O (configuration not stated)	112
CC1CCC(NC(=O)c2cc3c(=O)n(C)c4ccccc4c3n2C)CC1 (configuration not stated)	-98*
CCCOC1CCCN(C(=O)CCc2nnc(Cc3cccc(C)c3)o2)C1 (configuration not stated)	-164*
C=CCn1c(SCc2csc(-c3ccc(Cl)cc3)n2)nnc1-c1ccccc1OC	-64*
CC1=NN(c2ccccc2)C(=O)/C1=C\C=C\c1ccccc1	-127*
SMILES	aSyn UTR act
COc1ccc2occ(C(=O)c3ccccc3)c2c1	-133*
c1ccc(C2=Nc3ccccc3NC(c3ccccc3)C2)cc1 (configuration not stated)	-178*
CSc1ncc(CN2CCCC(C(=O)c3ccc(C(C)(C)C)cc3)C2)cn1 (configuration not stated)	-88*
CN(c1cnn(-c2ccccc2)c(=O)c1Cl)n1cccc1	-83*
CC(=O)c1ccc(Sc2ccc(C(C)=O)cc2)cc1	-64*
COC(=O)c1ccc(/C=N/Nc2nc3ccccc3[nH]2)cc1	-176*
O=C(/C=C\Nc1ccc(Cl)cn1)c1ccc(Br)cc1	-165*
O=c1cc(NS(=O)(=O)c2ccccc2)nc(SCc2ccccc2Cl)[nH]1	58
CC(/C=N/NC(=O)c1ccc(Cn2cc([N+](=O)[O-])cn2)o1)=C\c1ccccc1	-75*
COc1ccc(-c2nnc(SCc3ccccn3)n2C)cc1	-67*
Cc1ccc(C(=O)Nc2ccc(OCc3ccccc3)cc2)s1	-107*
